# About 37,000 (12%) of roughly 300,000 compounds were called active. Cut-off read from the data, not from the text of the source: active = max response mostly above about 13% (no sharp cut-off); inactive = mostly below about 14%. Shown is part of a subset that was picked to be rich in actives.
# Assay: Cycloheximide Counterscreen for Small Molecule Inhibitors of Shiga Toxin; note: read at 38.3 µM for the half of the compounds with a filed dose; 0% is about no effect
# Settings: cell reporter, cycloheximide protein synthesis inhibition counterscreen; stronger effect = higher value
row,Structure (SMILES),max response
1,CC(=O)Nc1ccc(CN2CCC(Oc3ccc(C(=O)N4CCCC4)cc3)CC2)cc1,-0.693% (inactive)
2,Cc1nc2cc(NC(=O)NCc3ccccc3)ccc2o1,21.4% (active)
3,C=CCc1c(C)nc2cc(-c3ccccc3)[nH]n2c1=O,37% (active)
4,CCOC(=O)N1CCC(NC(=O)c2cnn3ccccc23)CC1,-4.51% (inactive)
5,COc1ccc(-c2nc3c(s2)CCc2onc(-c4ccc(OC)cc4)c2-3)cc1,-2.4% (inactive)
6,C/C(=N\NC(N)=S)c1cccnc1,-2.63% (inactive)
7,CC(=O)N1CCc2cc(S(=O)(=O)NC3CCCCC3)ccc21,-2.05% (inactive)
8,CCCCn1nc(C(=O)Nc2ccc(S(=O)(=O)Nc3ncccn3)cc2)c2ccccc2c1=O,-8.36% (inactive)
9,COc1ccccc1N(CC(=O)NC1CCCC1)C(=O)C1(C)CC(=O)N=C2C=CC(C)=CN21 (stereo not drawn),-3.56% (inactive)
10,CN(CC(=O)O)S(=O)(=O)c1ccc2oc3ccccc3c2c1,1.18% (inactive)
11,Cc1nc(Nc2ccc3c(c2)OCCO3)c2nnn(Cc3ccccc3Cl)c2n1,83.5% (active)
12,Cc1ccccc1NC(=O)c1cc(S(=O)(=O)N2CCOCC2)cs1,1.05% (inactive)
13,O=C(O)c1ccc(/C=C2\SC(=S)N(NC(=O)c3ccc(Br)cc3)C2=O)cc1,-2.52% (inactive)
14,Cc1ccccc1C(=O)N1CCC(C(=O)Nc2ccc(S(=O)(=O)N(C)C(C)C)cc2)CC1,4.98% (inactive)
15,CCSc1nsc(NC(=O)Nc2cccc(C(C)=O)c2)n1,47.8% (active)
16,Cc1ccc(OCCOCCOc2ccc(Br)cc2/C=N\NC(=O)c2ccncc2)cc1,-4.52% (inactive)
17,CCCOc1ccc(C2=CSC3=NCCN23)cc1Cl,1.92% (inactive)
18,CC(=O)Nc1ccc(NC(=O)CSc2ncnc3c2cnn3Cc2ccccc2)cc1,6% (inactive)
19,CC1C(=O)Nc2ccccc2N1C(=O)c1c(F)cccc1F (stereo not drawn),-2.05% (inactive)
20,CC(C)(CNC(=O)c1ccc(Cl)c(S(=O)(=O)N2CCc3ccccc3C2)c1)N1CCOCC1,-3.28% (inactive)
21,COc1cc(/C=C/C(=O)OCC(=O)N2CCOCC2)ccc1OCC#N,-1.28% (inactive)
22,O=C(Nc1cccnc1Cl)c1cc(-c2cccc(Cl)c2)on1,-5.45% (inactive)
23,CCc1cc2cc(OC)ccc2nc1SCC(=O)Nc1cc(OC)c(OC)cc1C(=O)O,-1.72% (inactive)
24,Clc1ccc(-c2cc(C3CCNCC3)[nH]n2)c(Cl)c1,9.48% (inactive)
25,Cc1cc(NC(=O)CSc2nc3cc(Cl)ccc3c(=O)n2Cc2ccco2)no1,1.42% (inactive)

row,Structure (SMILES),max response
1,Clc1ccc(-c2csc(-c3ccncc3)n2)cc1,49.1% (active)
2,COc1ccc([N+](=O)[O-])cc1NCC(=O)c1ccc(C)cc1,20.4% (inactive)
3,CNC(=O)/C(=C\C=C\c1ccccc1)NC(=O)c1ccc([N+](=O)[O-])cc1,-1.68% (inactive)
4,Cc1ccccc1C(=O)OC1OC(=O)C(Cl)=C1Nc1ccccc1 (stereo not drawn),0.412% (inactive)
5,COc1ccc(/C=C(\C#N)c2c[nH]c3ccccc23)cc1,47.7% (active)
6,COc1ccc(C(=O)Nc2ncc3c(n2)-c2ccccc2CC3)cc1,1.82% (inactive)
7,O=C(O)c1ccc(-n2nc(-c3ccccc3)c3ccccc3c2=O)cc1,15% (inactive)
8,O=C(Nc1ccccc1)c1cc2ccccc2[nH]1,42.1% (active)
9,Cc1cc(C(=O)NC2CCN(Cc3ccccc3)CC2)n[nH]1,-5.5% (inactive)
10,Cc1ccc(OCC(=O)Nc2ccc3oc(=O)ccc3c2)cc1C,-4.02% (inactive)
11,O=C(CCl)Nc1ccc(Sc2ccc(NC(=O)CCl)cc2)cc1,24.3% (active)
12,Fc1ccc(-c2ccc(-c3nn4c(-c5ccco5)nnc4s3)o2)cc1,12.8% (active)
13,COc1ccc(C2CC(c3ccccc3)=NN2C(=O)COC(=O)COc2ccccc2)cc1 (stereo not drawn),2.88% (inactive)
14,CC(=O)NC1=NN(C(C)=O)C(C)(c2ccc(C)cc2)S1 (stereo not drawn),-3.23% (inactive)
15,O=S(=O)(Nc1ccccc1)c1ccc(NS(=O)(=O)c2cccs2)cc1,-2.66% (inactive)
16,COc1ccc(C(=O)NNC(=S)NC(=O)c2ccccc2)cc1,8.67% (inactive)
17,O=C(NCCc1ccccn1)c1nc(Cn2cc([N+](=O)[O-])cn2)no1,-3.93% (inactive)
18,CSc1ccc(/C=N/N2CCN(Cc3ccccc3Cl)CC2)cc1,16.6% (active)
19,Cc1cccc(C(=O)NC(=S)N(C)C2CCCCC2)c1,61% (active)
20,Cc1nc([N+](=O)[O-])cn1CC(=O)Nc1ccc(Cl)cc1,-1.69% (inactive)
21,CSc1c(SCc2ccccc2)cnn(Cc2ccccc2)c1=O,5.89% (inactive)
22,C[n+]1ccc(C(=O)NCc2ccccc2)cc1,-2.14% (inactive)
23,NS(=O)(=O)c1ccc(NC(=O)COC(=O)CCc2c[nH]c3ccccc23)cc1,-3.16% (inactive)
24,Cc1ccccc1Nc1c(-c2ccccc2)nc2ncccn12,-1.21% (inactive)
25,CCCCOP(=O)(c1ccc(N(C)C)cc1)C(O)c1cc(OC)ccc1OC (stereo not drawn),-3.9% (inactive)

row,Structure (SMILES),max response
1,COc1cc(CO)ccc1OCC(=O)Nc1cccc2ccccc12,-2.19% (inactive)
2,Cc1ccc(CSc2nc3[nH]ncc3c(=O)[nH]2)cc1,44.4% (active)
3,CN(C)CCCNC(=O)c1ccc2[nH]c3ccccc3c2c1,-1.73% (inactive)
4,CC(=O)c1ccc2c(c1)OCCOCCOc1ccc(C(C)=O)cc1OCCOCCO2,0.857% (inactive)
5,c1ccc2cc3[nH]c(CN4CCCCC4)nc3cc2c1,31.1% (inactive)
6,Cc1oc2c(C)c3oc(=O)c(CC(=O)N[C@@H](CC(C)C)C(=O)N[C@@H](Cc4ccccc4)C(=O)O)c(C)c3cc2c1C,-3.89% (inactive)
7,Cc1c(C)c(C)c(S(=O)(=O)N2CCC3(CC2)OCCO3)c(C)c1C,-1.61% (inactive)
8,Cc1ccc(-c2noc(CCC(N)=O)n2)cc1,15.6% (active)
9,CN1C(=O)/C(=C/C=C2\SCCN2C)OC1=S,37.4% (active)
10,O=C(c1ccc(S(=O)(=O)c2ccccc2)cc1)N1CCCCCC1,-1.02% (inactive)
11,CCN1CCN(c2cc3nc(C)n(Cc4ccccc4)c(=O)c3cc2NC(=O)c2ccccc2F)CC1,-3.92% (inactive)
12,COc1ccccc1NC(=O)C1=C(C)Nc2nnnn2C1c1cccc(Br)c1 (stereo not drawn),-5.64% (inactive)
13,COc1ccc(N2CCN(S(=O)(=O)c3ccc4c(c3)N(C(C)=O)CCO4)CC2)cc1,2.5% (inactive)
14,CCC(NC(=O)c1ccccc1NC(=O)c1ccccc1)C(=O)NNC(=O)CSc1nc2ccccc2o1 (stereo not drawn),16.5% (active)
15,CCCc1ccc(OCc2ccc(C(=O)N/N=C/c3cccc([N+](=O)[O-])c3)o2)c(OC)c1,-2.18% (inactive)
16,Cc1cccc(C(=O)N2CCCC(Nc3ccc(C(C)C)cc3)C2)n1 (stereo not drawn),17.8% (inactive)
17,COc1cc(NS(=O)(=O)c2ccc(NC(=S)NC(=O)c3ccccc3)cc2)nc(OC)n1,-6% (inactive)
18,Cc1cccc(C(=O)OC(C)CN2CCN(C)CC2)c1 (stereo not drawn),41.3% (active)
19,C=CCn1c(SCn2nnc3ccccc3c2=O)nnc1-c1ccc(Cl)cc1,8.6% (inactive)
20,COCCCNC(=S)N(CCN(C)C)Cc1cc2cc3c(cc2[nH]c1=O)OCCO3,6.79% (inactive)
21,N#Cc1cc([N+](=O)[O-])ccc1NCC1CCCO1 (stereo not drawn),-4.48% (inactive)
22,C=CCc1ccccc1OCC(=O)N/N=C/c1ccccc1OCC,9.76% (inactive)
23,CCN1CCN(C(=O)C2CCCN(S(=O)(=O)c3ccc(OC)c(OC)c3)C2)CC1 (stereo not drawn),-4.36% (inactive)
24,C=C1CCN(C(CC(C)C)C(=O)NCc2cc(OC)c(OC)c(OC)c2)S(=O)(=O)c2ccccc21 (stereo not drawn),-2.25% (inactive)
25,CCOC(=O)N1CCN(C(=O)c2ccc3c(c2)N(Cc2ccc(C)cc2)CCS3)CC1,-0.464% (inactive)

row,Structure (SMILES),max response
1,COc1cc(N=Cc2c(O)[nH]c3ccccc23)cc(OC)c1OC,6.65% (inactive)
2,CCn1cc(C(=O)NCCC(=O)NCCO)c(=O)c2cc3c(cc21)OCO3,-3.2% (inactive)
3,COc1cc(NC(=O)c2ccc3c(c2)OCO3)ccc1NC(=O)c1cccs1,17.8% (active)
4,Cc1c(C(=O)N/N=C/c2ccccc2)[nH]c2c([N+](=O)[O-])cccc12,1.12% (inactive)
5,COc1ccc(OC)c(S(=O)(=O)N2CCCC(C(=O)NCCc3ccccc3)C2)c1 (stereo not drawn),8.7% (inactive)
6,COc1ccc([N+](=O)[O-])cc1N(CC(O)Cn1nnc2ccccc21)S(=O)(=O)c1ccc(C)cc1 (stereo not drawn),10.2% (inactive)
7,Cc1cc(=O)[nH]c2nnnn12,4.1% (inactive)
8,COc1ccc(/C=C(\C#N)C(=O)NCCCn2ccnc2)cc1,-5.64% (inactive)
9,COc1ccc(/C(C)=N/Nc2cc(C(F)(F)F)ccc2Cl)c(OC)c1,-5.52% (inactive)
10,CCC(=O)Nc1ccc(C(=O)Nc2cccc(OC)c2)cc1,37.4% (active)
11,O=C(Nc1ccc(Br)cc1F)C1CC(=O)N(C2CCCCC2)C1 (stereo not drawn),-2.46% (inactive)
12,COc1cc(C2/C(=C(\O)c3ccc4c(c3)CC(C)O4)C(=O)C(=O)N2c2nnc(C)s2)cc(OC)c1OC (stereo not drawn),-1.71% (inactive)
13,COc1cc(/C=C/C(=O)OCC(=O)Nc2cccc(Oc3ccccc3)c2)ccc1O,10.4% (inactive)
14,CCOc1cc(C2/C(=C(/O)c3ccc(S(=O)(=O)N4CCCCC4)cc3)C(=O)C(=O)N2CCOC)ccc1O (stereo not drawn),-6.09% (inactive)
15,O=C(Nc1ccccc1)C1CCN(C(=O)c2ccc(Br)cc2)CC1,11.6% (inactive)
16,S=c1[nH]nc(Nc2ccccc2)s1,1.07% (inactive)
17,O=C(Nc1ccc2c(c1)OCCO2)c1ccncc1,33.1% (active)
18,O=C(NCC(=O)N1CCC2(CC1)NCCc1[nH]cnc12)c1ccc(Br)cc1,1.26% (inactive)
19,COc1ccc(Br)cc1C(=O)NC(=S)Nc1cc(-c2nc3ccccc3[nH]2)ccc1C,24.4% (inactive)
20,CCOc1ccccc1NC(=O)C1CCCN(S(=O)(=O)c2ccccc2)C1 (stereo not drawn),-1.93% (inactive)
21,CC(NCc1cccs1)C(=O)Nc1cc(Cl)cc(Cl)c1 (stereo not drawn),-2.66% (inactive)
22,O=C(NC(=S)NC1CCS(=O)(=O)C1)c1cccc([N+](=O)[O-])c1 (stereo not drawn),-1.9% (inactive)
23,CN(C(=O)CCN1C(=O)/C(=C/c2ccccc2F)SC1=S)C1CCS(=O)(=O)C1 (stereo not drawn),4.42% (inactive)
